# Screens as filed in PubChem BioAssay.
# DT40 TDP1 CPT – DT40-hTDP1 cell growth loss with CPT | chicken DT40 Tdp1-/-;hTDP1 cells + 20 nM CPT, ATP luminescence, 48 h | Potency, µM (top dose mostly 46.2 µM), for the others: at the highest dose activity change, negative = growth inhibition, most hits filed as inhibitors | hit rate 12% among 420,000 | AID 686979; further: nearly all actives have a fitted effect of over 55% in size
#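 Chicken DT40 Tdp1-/- cells stably complemented with human TDP1 were seeded at 400 cells/well in medium containing 20 nM camptothecin, exposed to pin-transferred compounds, and grown at 37 °C for at least 48 hr. Viability was read as ATP luminescence.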
# KB-3-1 cytotox – kills parental KB-3-1 adenocarcinoma cells | KB-3-1 viability, CellTiter-Glo ATP luminescence, 72 h | AID 1347075 | Potency, µM (top dose mostly 46.1 µM), usual class: cytotoxic | hit rate 1.4% among 400,000; further: nearly all actives have a fitted effect of over 60% in size
#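 Parental KB-3-1 adenocarcinoma cells in phenol-red-free DMEM with 10% FBS were pin-treated with compounds at several concentrations, incubated 72 h at 37 °C, and viability read by CellTiter-Glo luminescence; concentration-effect curves were fitted after normalization.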
# DT40 TDP1 no CPT – qHTS for Inhibitors of human tyrosyl-DNA phosphodiesterase 1 (TDP1): qHTS in cells in absence of CPT | DT40 Tdp1-/- hTDP1 cells, no CPT, ATP luminescence, 48 h | Potency, µM (titrated, usually from 46.2 µM), for inactives: at the highest dose activity change, negative = growth inhibition, hits mostly inhibitors | hit rate 15% among 420,000; further: nearly all actives have a fitted effect of over 55% in size
#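 Luminescent ATP content (CellTiter-Glo) served as the growth readout. Knockout chicken DT40 cells expressing human TDP1 were exposed to compounds without camptothecin for a minimum 48 hr at 37 °C.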
# HT1080-NT tox – kills 2HG-producing HT-1080-NT fibrosarcoma cells; AID 686970; hit rate 1.6% among 360,000; Potency, µM (doses to about 46.1 µM), for the others: top-dose activity, negative = less viability, usual class: cytotoxic; HT-1080-NT fibrosarcoma viability, CellTiter-Glo ATP luminescence, 48 h;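 further: NT is the 2HG producing partner of a matched IDH1 knockdown line; 0% = DMSO-treated cells and -100% = media-only wells without cells; nearly all actives have a fitted effect of over 55% in size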
#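 Luminescent CellTiter-Glo readout after 48 hours of compound exposure at 37 degrees C defined viability of HT-1080-NT cells. Activity was normalized to DMSO wells and cell-free media wells; concentration-response curves were fitted and assigned curve classes.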
# KB-V1 cytotox – KB-V1 MDR subline cytotoxicity; KB-V1 MDR cells viability, CellTiter-Glo, 72 h; Potency, µM (doses to about 46.1 µM), most hits filed as cytotoxic; hit rate 3.4% among 400,000; further: nearly all actives have a fitted effect of over 60% in size
#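 KB-V1 cells (P-gp-expressing MDR subline of KB-3-1) in phenol-red-free DMEM with 10% FBS were exposed to library compounds over a concentration series for 72 h at 37 degrees C. Viability read by CellTiter-Glo luminescence; concentration-effect curves fitted after normalization.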
# HT1080 IDH1KD tx – toxicity to HT-1080 IDH1 knockdown cells (counter line); HT-1080 IDH1 knockdown viability, ATP luminescence, 48 h; Potency, µM (top dose mostly 46.1 µM), for inactives: top-dose activity, negative = toxicity, most hits filed as cytotoxic; hit rate 2% among 360,000; AID 686971;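 further: 0% = DMSO wells and -100% = cell-free medium wells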
#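 Assay cells: HT-1080 with IDH1 knockdown, 750 per well, RPMI/5% FBS. Exposure: 48 h at 37 °C following 2 h pre-incubation. Read: CellTiter-Glo luminescence; fitted concentration-response, curve class assigned.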
# Starred values were filed as active, the others as inactive; i = inactive; u = inconclusive; x = not tested or not shown. Rows were chosen to be rich in hits. Some 19% of all compounds tested hit in one or more screens of this group. The call rests on the fitted dose curve; in most records, active means well fitted curve in the direction sought with a large enough effect; inconclusive means small, poorly fitted or top-dose-only effect, or another doubt; inactive means no such curve, though single readings can be large; an effect the other way counts as inactive or inconclusive. Unless noted, on the % scale 0 is the no-effect control and ±100 the full control effect; potency means the concentration at half of the fitted maximal effect.
SMILES,DT40 TDP1 CPT,KB-3-1 cytotox,DT40 TDP1 no CPT,HT1080-NT tox,KB-V1 cytotox,HT1080 IDH1KD tx
Cc1cc(C)cc(N=c2c([N+](=O)[O-])nn(-c3cccc(Cl)c3)n2O)c1,11µM*,i,u,-8%,i,u
COc1ccc2nc(SCC(=O)Nc3ccc(S(=O)(=O)N4CCCC4)cc3)c(C#N)cc2c1,9.2µM*,i,u,4%,i,u
CSc1ccc(CN2CCC2(C)C(=O)Nc2cnc3ccccc3c2)cc1 (configuration not stated),u,i,u,1%,i,14%
O[C@@H]1CN(CC2CCCCC2)[C@@H](c2ccc(Cl)cc2)C[C@H]1n1cc(C2CC2)nn1,u,u,23µM*,0%,u,-1%
Cc1ccc(C)c(NC(=O)COc2coc(CN3CCc4ccccc43)cc2=O)c1,-84%,i,12µM*,-1%,u,-3%
Cc1cc(N2CCCCC2)nc(SCC(=O)c2ccccc2)n1,u,u,12µM*,-1%,i,-6%
Cc1nn(-c2ccc(F)cc2)c(-n2cccc2)c1C(=O)N1CCN(c2ccc(F)cc2)CC1,x,u,x,x,16µM*,x
Cc1ccc(NC(=O)CS(=O)(=O)c2c[nH]c3ccccc23)c(C)c1,5%,i,-17%,-15%,i,-6%
COc1ccc2c(=O)c3c(=O)n(Cc4ccco4)c(C(C)C)nc3oc2c1,3%,i,-23%,3%,21µM*,-9%
Cc1ccc(S(=O)(=O)c2nc(-c3cccc(Br)c3)oc2N2CCCCCC2)cc1,u,i,u,x,i,x
Cc1ccc(NC(=O)COc2coc(CN3CCc4ccccc43)cc2=O)cc1Cl,23µM*,i,15µM*,8%,i,12%
c1ccc(COc2ncnc3c2ncn3CCCNCC2CCCO2)cc1 (configuration not stated),-12%,i,-12%,-1%,i,1%
CN=c1scc(-c2cccs2)n1/N=C/c1ccccc1O,u,u,23µM*,u,u,u
Cc1cc(Oc2ccc(Cl)cc2Cl)nc(C#N)n1,11µM*,x,18µM*,-19%,x,-26%
COc1ccccc1NC(=O)N1CCCC(CNC(=O)c2ccccc2Cl)C1 (configuration not stated),-2%,i,17%,19%,i,1%
COc1ccccc1Nc1nc(-c2cccc([N+](=O)[O-])c2)nc2ccccc12,23µM*,i,18µM*,-6%,i,10%
CCNC(=S)N1CCC(C(N)=O)CC1,-20%,i,28%,5%,i,2%
COc1cc(/C=C/c2nc(C#N)c(N3CCC(C)CC3)o2)cc(OC)c1OC,10µM*,x,7.3µM*,x,x,x
CCN(CC)S(=O)(=O)c1ccc2oc(SCC(=O)NC3CC3)nc2c1,-24%,i,-11%,6%,i,6%
Nc1ccn([C@@H]2O[C@H](CO)[C@@H](O)[C@@H]2O)c(=O)n1,0.12µM*,i,0.16µM*,-8%,i,u
COC(=O)c1ccc2nc(-c3ccc(F)cc3)c(Cc3ccc(OC)cc3C)n2c1,u,i,u,u,i,u
CCc1cc(-c2nnn(CCC3COCCO3)c2CC)ccc1-c1cn(CCc2c[nH]c3ccccc23)nn1 (configuration not stated),16µM*,i,12µM*,-35%,i,u
CCS(=O)(=O)N1CCC(C(=O)c2ccc(Cl)cc2)CC1,21µM*,i,u,-7%,i,u
Cn1c(SCC(=O)N/N=C/c2cccs2)nc2ccccc21,-12%,i,-25%,2%,i,2%
NS(=O)(=O)c1cccc(NC(=O)Nc2ccccc2)c1,16%,i,8%,7%,i,15%
SMILES,DT40 TDP1 CPT,KB-3-1 cytotox,DT40 TDP1 no CPT,HT1080-NT tox,KB-V1 cytotox,HT1080 IDH1KD tx
CC(C)(C)c1ccc(C(=O)/C=C2\NC(=O)CS2)cc1,15µM*,u,18µM*,-20%,u,-21%
Cc1ccc(C)c(CNC(=O)CCn2cccn2)c1,-1%,i,-17%,x,i,x
Cc1nnc(SCC(=O)Nc2nc(-c3ccc(F)cc3)cs2)[nH]c1=O,-1%,i,-1%,10%,i,13%
O=C(N/N=C/C=C/c1ccco1)c1ccccc1Cl,u,i,16µM*,-16%,i,-9%
CCOc1ccc(-c2cc(C(=O)N/N=C/c3cccnc3)c3ccccc3n2)cc1,2.3µM*,8.2µM*,1.8µM*,u,u,u
Cc1ccc(NC(=O)C(=O)NN)cc1,-13%,i,-37%,-4%,i,3%
O=[N+]([O-])c1cc(-c2nc(-c3ccncc3)no2)cc([N+](=O)[O-])c1,10µM*,i,10µM*,19%,i,28%
CCOC(=O)CN(C(=O)COc1nc(-c2ccccc2)cc(C)c1C#N)c1ccccc1,-68%,u,u,9%,i,13%
COCCCn1c(=N)c(C(=O)NC2CCCC2)cc2c(=O)n3ccccc3nc21,1%,i,-1%,x,i,x
CCOC(=O)C1C(=O)C=C(c2ccc([N+](=O)[O-])cc2)CC1c1ccccc1 (configuration not stated),-22%,i,-23%,-19%,i,-16%
O=C(c1cccs1)c1c[nH]cc1-c1ccccc1,-6%,i,-20%,-2%,i,-4%
O=C(CN1CCN(C(=O)c2cncn2-c2ccccc2)CC1)Nc1ccccc1Cl,-14%,i,-24%,4%,u,4%
CCN(CC)S(=O)(=O)c1ccc2c(c1)nc(CCC(=O)Nc1cccc(C(F)(F)F)c1)n2CC,29µM*,i,u,-13%,i,-23%
Cc1[nH]n(-c2nc(-c3ccc(Cl)cc3)cs2)c(=O)c1N=Nc1ccc(O)cc1,2.6µM*,u,5.8µM*,u,15µM*,-24%
CN(Cc1ccc(OC(F)F)cc1)C(=O)c1cccc(S(=O)(=O)N2CCN(c3ccccc3)CC2)c1,15µM*,7.3µM*,2.9µM*,-6%,i,-19%
Cc1ccc(C)c(NC(=S)NC(NC(=O)/C=C/c2ccccc2)C(Cl)(Cl)Cl)c1 (configuration not stated),u,u,23µM*,u,u,u
Cc1ccc2c(c1)c1c3n2CCN(C(=O)CN2CCN(C)CC2)C3CCC1 (configuration not stated),u,u,16µM*,23µM*,21µM*,u
COC(=O)c1c(OCc2ccccn2)cc(=O)n2c1CCN(Cc1cccc(C(F)(F)F)c1)CC2,7%,x,-8%,x,x,x
CN(CC(=O)Nc1cccc(F)c1)C(=O)c1cccc(-n2cccc2)c1,-7%,i,u,-1%,u,-4%
CCOC(=O)c1c2ccc(OCC(=O)N/N=C/c3ccc(C)cc3)cc2n2ccccc12,u,u,18µM*,12%,u,18%
